# Assay outcomes: PubChem, ICCB-Longwood Screening Facility, Harvard Medical School
# fixLJ activator: B. multivorans fixK reporter activation | B. multivorans fixK-promoter GFP reporter, 18 h; stronger effect = higher value | z-score (concentration not given with the values) | hit rate 0.3% among 29,000;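 active = replicate mean overnight rise in green fluorescent reporter signal, 3 or more SD over negative controls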
# * = called active by the depositor. The entries come from a sample that favours hits as a whole.
SMILES,fixLJ activator
CCn1cc(C(=O)N(C)Cc2ccccc2)c(=O)c2cc(S(=O)(=O)N3CCc4ccccc4C3)ccc21,-2.47
CSc1ncc(Cl)c(C(=O)Nc2cc(C(F)(F)F)ccc2Cl)n1,-0.99
COc1ccccc1OCC(=O)Nc1c(C(=O)c2ccc(C)cc2)oc2ccccc12,-2.11
CN(Cc1cc(C2CC2)n[nH]1)C(=O)c1cc(C(F)(F)F)n(C)n1,-0.34
CCOC(=O)N1CCc2c(sc3c2c(=O)n(-c2ccc(CC)cc2)c(=O)n3Cc2cc(C)ccc2C)C1,-0.05
COc1ccc(OC)c(-c2noc(CSc3nnc(Cc4ccccc4)n3-c3cccc(C)c3)n2)c1,-2.99
CNC(=O)c1ccc(CSc2nc3ccncc3n2Cc2ccc(C)cc2)cc1,-2.23
Cc1cc(C)n2nc(CNS(=O)(=O)c3ccc(C)c(C)c3)nc2n1,0.25
Cc1ccc(Cn2c3ccccc3c3cnn(CC(=O)Nc4cc(Cl)ccc4C)c(=O)c32)cc1,-1.13
O=C(Nc1cccc2cccnc12)c1ccccc1[N+](=O)[O-],-1.96
COc1cc(Cl)c(C)cc1Nc1nc2ccccc2nc1NS(=O)(=O)c1ccccc1,3.41*
COc1ccc(OC)c(NC(=O)CSc2c3c(nc4ccccc24)CCCC3)c1,-0.34
Cc1nc(SCCNC(=O)CCC(=O)Nc2cccc(F)c2)n[nH]1,0.02
Cc1cc2c(c3oc(=O)c4ccccc4c13)CN(Cc1ccc(F)cc1)CO2,5.29*
COC(=O)c1ccc(NC(=O)CN(CCc2ccccc2)S(=O)(=O)c2ccc(OC)cc2)cc1,3
CCCN1C(C(=O)c2ccccc2)=C(OC(=O)C(C)(C)C)c2ccccc2S1(=O)=O,0.47
Cc1noc(C)c1CN1CCc2c(C(=O)N(C)CC3CCOC3)csc2C1 (stereo unspecified),0.59
CC1CCCCN1CCCNC(=O)Cn1ncc2c3ccccc3n(Cc3ccccc3F)c2c1=O (stereo unspecified),-0.46
CCOc1cccc(C2c3c(oc4cc(C)c(C)cc4c3=O)C(=O)N2c2nc(C)c(C)s2)c1 (stereo unspecified),-1.43
COc1ccccc1-c1nc(S(=O)(=O)c2ccc(Cl)cc2)c(N2CCCCCC2)o1,-0.45
CC(C(N)=O)N1CCC=C(CN(C)C(=O)C=Cc2ccccc2)C1 (stereo unspecified),-1.23
Cc1cc(C(=O)NCCn2nc(C)c(C)c2C)cc(S(N)(=O)=O)c1C,0.65
NC(=O)c1cc[n+](CC2=C(C(=O)O)N3C(=O)C(NC(=O)C(c4ccccc4)S(=O)(=O)[O-])C3SC2)cc1 (stereo unspecified),0.1
COc1ccccc1C(=O)Nc1cccc(OCc2cc(=O)n3c(C)csc3n2)c1,-1.6
CCOC(=O)CSc1nc2sc3c(c2c(=O)n1Cc1ccccc1)CC(C)CC3 (stereo unspecified),1.34
SMILES,fixLJ activator
CCC(=O)N1CCc2cc(Br)cc(S(=O)(=O)CCC(=O)NCCc3ccccc3Cl)c21,0.72
O=C(Cn1ncc2c3ccccc3n(Cc3ccc(Cl)cc3)c2c1=O)NCCC1=CCCCC1,6.41*
CC(=O)c1cccc(NC(=O)Cn2cnc3c2c(=O)n(C)c(=O)n3C)c1,-2.51
CCN(CC)CCCNC(=O)Cn1ncc2c3ccccc3n(Cc3ccccc3)c2c1=O,-2.03
Cc1ccccc1Cn1c2ccccc2c2cnn(CC(=O)NC3CCCCCC3)c(=O)c21,-1.25
CCc1ccc(C(=O)c2cn(CC(=O)Nc3ccc(OC)cc3)c3cc4c(cc3c2=O)OCCO4)cc1,-0.76
O=C(Cn1ncc2c3ccccc3n(Cc3ccc(F)cc3)c2c1=O)NCCC1=CCCCC1,-0.48
O=C(Cn1ncc2c3ccccc3n(Cc3ccc(Cl)cc3)c2c1=O)NCCCc1ccccc1,1.31
COc1ccc(NC(=O)c2cc(-c3ccc4c(c3)OCO4)on2)c(OC)c1,-0.07
CCCCc1nc(Cl)c(CO)n1Cc1ccc(-c2ccccc2-c2nnn[nH]2)cc1,-0.87
Cc1cc(C)c(NC(=O)Cn2c(=O)n(Cc3ccc(C(=O)NCc4ccco4)cc3)c(=O)c3sccc32)c(C)c1,4.53*
CCN1CCc2nc3sc(C(=O)c4ccccc4)c(N)c3cc2C1,25.9*
COc1ccc(C(NC(=O)CCn2cnnn2)C2CC(O)C2)cc1F (stereo unspecified),-2.51
O=C(COCc1nc2ccccc2[nH]1)NCc1nc(-c2cnccn2)n[nH]1,0.43
CCNC(=O)c1ccc(CSc2nc3ccncc3n2Cc2ccc(F)cc2)cc1,0.01
COc1ccc(Nc2cc(C(=O)NCCCN(C)C3CCCCC3)c3ccccc3n2)cc1,-1.1
COc1ccc(NCc2nc3ccccc3n2CCOc2ccccc2C)cc1,1
CCCC(=O)Nc1ccc(NC(=O)c2ccn(C)c2C)cc1OC,-0.44
Cc1ccc(NC(=O)c2ccsc2)cc1NC(=O)CN(C)C,-0.18
Cc1ccc(C)c(N2CCN(C3=C(c4ccccc4)C(=O)c4ccccc43)CC2)c1,0.03
COc1ccc(-c2cc(C(=O)Nc3ccc4c(c3)OCO4)no2)cc1,-2.85
Cc1ccc(C)c(NC2=C(c3ccc(C(F)(F)F)cc3)C(=O)c3ccccc32)c1,0.58
CN1CCc2nc3sc(C(=O)c4ccc(F)cc4)c(N)c3cc2C1,0.72
CN(Cc1ccccc1)C(=O)Cn1ncc2c3ccccc3n(Cc3cccc(Cl)c3)c2c1=O,5.53*
Fc1ccc(NCc2nc3ccccc3n2CCOc2ccccc2Cl)cc1,3.32*
SMILES,fixLJ activator
Cc1cnc(CNC(=O)c2cc3c(s2)CCOC32CCNCC2)cn1,-0.01
COc1ccc(C(=O)c2oc3ccccc3c2NC(=O)c2ccc(F)cc2)cc1,-0.26
CCC(C(=O)NC1CCCCC1)n1c(SCc2ccc(F)cc2)nc2ccncc21 (stereo unspecified),-1.6
CCCCCCc1cc2cc(-c3nnc(-c4ccc(C)cc4)o3)c(=O)oc2cc1O,8.58*
Cc1ccc(CN(Cc2ccco2)C(=O)c2ccc(Cl)cc2)o1,0.03
COc1ccc(C2=C(Nc3ccc(Br)c(C)c3)c3ccccc3C2=O)cc1,3.06*
Cc1ccc(S(=O)(=O)N(CCc2ccccc2)CC(=O)Nc2ccc(Br)cc2)cc1,3.11*
Cc1cc(C)cc(NC2=C(c3ccccc3)C(=O)c3ccccc32)c1,3.95*
CN(C)S(=O)(=O)N(CC(=O)NCCSc1ccc(Cl)cc1)c1ccccc1,-2.16
CCCOc1ccccc1C(=O)N1CCC2(CC1)CC(C)(O)CCO2 (stereo unspecified),0.24
Cc1ccc(NC(=O)c2ccccc2Br)c(C(=O)c2ccccc2)c1,0.54
COc1ccccc1C(=O)Nc1c(C(=O)c2ccccc2)oc2ccccc12,3.74*
